In the supplement of paper PMC8728848:
This is one part of a sample in which the strongest signals are shown more often than they occur.

Key:
Test in all cases: glycan array binding signal (z-score within array); higher = stronger binding
Conditions in all cases: glycan notation: IUPAC condensed, linker removed
[1] = molecular target: Fuc(a1-2)Gal(b1-3)[Fuc(a1-4)]GlcNAc(b1-2)Man(a1-3)[Fuc(a1-2)Gal(b1-3)[Fuc(a1-4)]GlcNAc(b1-2)Man(a1-6)]Man(b1-4)GlcNAc(b1-4)[Fuc(a1-6)]GlcNAc(b1-4)[Fuc(a1-6)]GlcNAc
Summary of the method: (§1)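 The Consortium for Functional Glycomics database supplied 3228 glycan arrays, of which those lacking an available protein sequence were dropped. The binding signal, a within-array Z-score, was averaged across arrays of the same protein sequence and across linkers. Negative scores can be read as non-binding.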

[2] = molecular target: Fuc(a1-2)Gal(b1-3)[Fuc(a1-4)]GlcNAc(b1-3)[Gal(b1-4)GlcNAc(b1-6)]Gal(b1-4)Glc
Summary of the method: as §1

[3] = molecular target: Fuc(a1-2)Gal(b1-4)Fuc(a1-3)]GlcNAc(b1-2)Man(a1-3)[Fuc(a1-2)Gal(b1-4)[Fuc(a1-3)]GlcNAc(b1-2)Man(a1-6)]Man(b1-4)GlcNAc(b1-4)GlcNAc
Summary of the method: as §1

[4] = molecular target: Fuc(a1-2)Gal(b1-4)[Fuc(a1-3)]GlcNAc(b1-3)Gal(b1-4)[Fuc(a1-3)]GlcNAc
Summary of the method: as §1

[5] = molecular target: Fuc(a1-2)[Gal(a1-3)]Gal(b1-3)GlcNAc(b1-2)Man(a1-3)[Fuc(a1-2)[Gal(a1-3)]Gal(b1-3)GlcNAc(b1-2)Man(a1-6)]Man(b1-4)GlcNAc(b1-4)[Fuc(a1-6)]GlcNAc
Summary of the method: as §1

[6] = molecular target: Fuc(a1-2)[Gal(a1-3)]Gal(b1-4)GlcNAc(b1-3)[Fuc(a1-2)[Gal(a1-3)]Gal(b1-4)GlcNAc(b1-6)]GalNAc
Summary of the method: as §1

[7] = molecular target: Fuc(a1-2)[GalNAc(a1-3)]Gal(b1-3)GalNAc(b1-3)Gal(a1-4)Gal(b1-4)Glc
Summary of the method: as §1

[8] = molecular target: Fuc(a1-2)[GalNAc(b1-3)]Gal
Summary of the method: as §1

[9] = molecular target: Fuc(a1-3)[Gal(b1-4)]GlcNAc(b1-3)Gal(b1-4)[Fuc(a1-3)]GlcNAc
Summary of the method: as §1

Fuc(b1-3)GlcNAc = molecular target: Fuc(b1-3)GlcNAc
Summary of the method: as §1

[10] = molecular target: Gal(a1-3)Gal(b1-3)[Fuc(a1-4)]GlcNAc(b1-2)Man(a1-3)[Gal(a1-3)Gal(b1-3)[Fuc(a1-4)]GlcNAc(b1-2)Man(a1-6)]Man(b1-4)GlcNAc(b1-4)GlcNAc
Summary of the method: as §1

[11] = molecular target: Gal(a1-3)[Gal(a1-4)]Gal(b1-4)GlcNAc
Summary of the method: as §1

[12] = molecular target: Gal(b1-3)GlcNAc(b1-3)Gal(b1-4)GlcNAc(b1-2)Man(a1-3)[Gal(b1-3)GlcNAc(b1-3)Gal(b1-4)GlcNAc(b1-2)Man(a1-6)]Man(b1-4)GlcNAc(b1-4)GlcNAc
Summary of the method: as §1

[13] = molecular target: Gal(b1-3)[Fuc(a1-4)]GlcNAc(b1-2)Man(a1-3)[Gal(b1-3)[Fuc(a1-4)]GlcNAc(b1-2)Man(a1-6)]Man(b1-4)GlcNAc(b1-4)[Fuc(a1-6)]GlcNAc
Summary of the method: as §1

[14] = molecular target: Gal(b1-3)[GlcNAc(b1-6)]GalNAc
Summary of the method: as §1

[15] = molecular target: Gal(b1-4)GalNAc(a1-3)[Fuc(a1-2)]Gal(b1-4)GlcNAc
Summary of the method: as §1

[16] = molecular target: Gal(b1-4)GlcNAc(b1-2)Man(a1-3)[Gal(b1-4)GlcNAc(b1-2)Man(a1-6)]Man(b1-4)GlcNAc(b1-4)[Fuc(a1-6)]GlcNAc
Summary of the method: as §1

[17] = molecular target: Gal(b1-4)GlcNAc(b1-2)[Gal(b1-4)GlcNAc(b1-6)]Man(a1-6)[Gal(b1-4)GlcNAc(b1-2)Man(a1-3)]Man(b1-4)GlcNAc(b1-4)[Fuc(a1-6)]GlcNAc
Summary of the method: as §1

[18] = molecular target: Gal(b1-4)GlcNAc(b1-3)Gal(b1-4)GlcNAc
Summary of the method: as §1

[19] = molecular target: Gal(b1-4)GlcNAc(b1-3)Gal(b1-4)GlcNAc(b1-2)Man(a1-3)[Gal(b1-4)GlcNAc(b1-3)Gal(b1-4)GlcNAc(b1-2)Man(a1-6)]Man(b1-4)GlcNAc(b1-4)GlcNAc
Summary of the method: as §1

[20] = molecular target: Gal(b1-4)GlcNAc(b1-3)Gal(b1-4)GlcNAc(b1-3)Gal(b1-4)GlcNAc(b1-3)Gal(b1-4)GlcNAc(b1-3)Gal(b1-4)GlcNAc(b1-3)Gal(b1-4)GlcNAc(b1-2)Man(a1-3)[Gal(b1-4)GlcNAc(b1-3)Gal(b1-4)GlcNAc(b1-3)Gal(b1-4)GlcNAc(b1-3)Gal(b1-4)GlcNAc(b1-3)Gal(b1-4)GlcNAc(b1-3)Gal(b1-4)GlcNAc(b1-2)Man(a1-6)]Man(b1-4)GlcNAc(b1-4)GlcNAc
Summary of the method: as §1

[21] = molecular target: Gal(b1-4)GlcNAc(b1-3)Gal(b1-4)GlcNAc(b1-3)[Gal(b1-4)GlcNAc(b1-3)Gal(b1-4)GlcNAc(b1-6)]GalNAc
Summary of the method: as §1

[22] = molecular target: Gal(b1-4)GlcNAc(b1-3)GalNAc
Summary of the method: as §1

Gal3S6S(b1-4)GlcNAc6S = molecular target: Gal3S6S(b1-4)GlcNAc6S
Summary of the method: as §1

GalNAc(a1-3)GalNAc = molecular target: GalNAc(a1-3)GalNAc
Summary of the method: as §1

GalNAc3S(b1-4)GlcNAc3S = molecular target: GalNAc3S(b1-4)GlcNAc3S
Summary of the method: as §1

GalNAc4S6S(b1-4)GlcNAc = molecular target: GalNAc4S6S(b1-4)GlcNAc
Summary of the method: as §1

Glc(a1-6)Glc(a1-6)Glc = molecular target: Glc(a1-6)Glc(a1-6)Glc
Summary of the method: as §1

GlcA(b1-6)Gal = molecular target: GlcA(b1-6)Gal
Summary of the method: as §1

[23] = molecular target: GlcA3S(b1-3)Gal(b1-4)GlcNAc(b1-3)Gal(b1-4)Glc
Summary of the method: as §1

B1: XTP3-B-MRH1 (Homo sapiens), Q96DZ1 (protein)
chain: LLEPLFKQSSCSYRIESYWTYEVCHGKHIRQYHEEKETGQKINIHEYYLGNMLAKNLLFEKEREAEEKEKSNEIPTKNIEGQMTPYYPVGMGNGTPCSLKQNRPRSSTVMYICHPESKHEILSVAEVTTCEYEVVILTPLLCSHPKYRFRA
**Q.** What does the source list for B1?
**A.** glycan array binding signal (z-score) [1]: 0.479; glycan array binding signal (z-score) [2]: 0.735; glycan array binding signal (z-score) [3]: 3.43; glycan array binding signal (z-score) [4]: 0.249; glycan array binding signal (z-score) [5]: -0.029; glycan array binding signal (z-score) [6]: 0.358; glycan array binding signal (z-score) [7]: -0.49; glycan array binding signal (z-score) [8]: -1.01; glycan array binding signal (z-score) [9]: 4.25; glycan array binding signal (z-score) (Fuc(b1-3)GlcNAc): 0.382; glycan array binding signal (z-score) [10]: -0.237; glycan array binding signal (z-score) [11]: -0.853; glycan array binding signal (z-score) [12]: 0.941; glycan array binding signal (z-score) [13]: -0.731; glycan array binding signal (z-score) [14]: -0.389; glycan array binding signal (z-score) [15]: -0.41; glycan array binding signal (z-score) [16]: -0.184; glycan array binding signal (z-score) [17]: 1.61; glycan array binding signal (z-score) [18]: 2.97; glycan array binding signal (z-score) [19]: 3.79; glycan array binding signal (z-score) [20]: 0.082; glycan array binding signal (z-score) [21]: 1.07; glycan array binding signal (z-score) [22]: -0.205; glycan array binding signal (z-score) (Gal3S6S(b1-4)GlcNAc6S): -0.392; glycan array binding signal (z-score) (GalNAc(a1-3)GalNAc): 3.12; glycan array binding signal (z-score) (GalNAc3S(b1-4)GlcNAc3S): 3.07; glycan array binding signal (z-score) (GalNAc4S6S(b1-4)GlcNAc): -0.682; glycan array binding signal (z-score) (Glc(a1-6)Glc(a1-6)Glc): -0.837; glycan array binding signal (z-score) (GlcA(b1-6)Gal): 0.841; glycan array binding signal (z-score) [23]: -0.47
